Source: PubChem
MazF activator – MazEF (E. coli) toxin RNase activation. P0AE70. activation, % at 20 µM. FAM/BHQ RNA-DNA oligo cleavage fluorescence, 5 h. actives 0.32% (n = 350,000); in the data active means activation above about 50%
Anthrax LF inh2 – inhibitors of Bacillus anthracis lethal factor protease; multiplex microsphere protease cleavage assay, LF; inhibition, % at 10 µM; actives 0.12% (n = 360,000)
Target sequence (P15917 whole entry, looked up): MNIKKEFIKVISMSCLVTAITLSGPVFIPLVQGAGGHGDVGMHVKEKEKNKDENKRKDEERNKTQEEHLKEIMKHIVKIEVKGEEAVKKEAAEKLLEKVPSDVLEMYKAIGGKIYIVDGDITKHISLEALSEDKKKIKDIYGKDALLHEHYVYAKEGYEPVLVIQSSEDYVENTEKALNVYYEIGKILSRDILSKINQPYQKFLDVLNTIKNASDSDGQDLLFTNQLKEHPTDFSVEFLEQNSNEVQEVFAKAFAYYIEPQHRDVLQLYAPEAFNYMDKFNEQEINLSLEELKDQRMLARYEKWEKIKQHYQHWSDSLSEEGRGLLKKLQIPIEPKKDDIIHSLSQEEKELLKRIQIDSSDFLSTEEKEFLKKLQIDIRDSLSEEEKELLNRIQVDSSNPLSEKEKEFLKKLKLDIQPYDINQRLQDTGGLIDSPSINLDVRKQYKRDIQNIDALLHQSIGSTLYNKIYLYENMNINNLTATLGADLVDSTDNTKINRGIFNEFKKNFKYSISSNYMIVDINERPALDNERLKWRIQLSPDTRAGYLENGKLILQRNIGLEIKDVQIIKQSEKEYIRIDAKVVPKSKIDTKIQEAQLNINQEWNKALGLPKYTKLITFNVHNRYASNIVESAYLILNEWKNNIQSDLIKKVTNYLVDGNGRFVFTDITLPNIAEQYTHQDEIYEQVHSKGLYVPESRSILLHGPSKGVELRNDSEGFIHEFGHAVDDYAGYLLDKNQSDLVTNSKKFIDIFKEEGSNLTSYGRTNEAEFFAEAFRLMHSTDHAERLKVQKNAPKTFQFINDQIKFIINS
BoNT F protease – blocks Botulinum neurotoxin F light chain protease; Multiplex microsphere protease cleavage assay, flow cytometry; actives 0.22% (n = 360,000); inhibition, % at 10 µM; in the data active means inhibition above about 35%, passing the limit was not always enough; inconclusive means no clear call, values can overlap the other calls
Bead autofluor – counter-screen for toxin protease inhibitors: compound fluorescence. fluorescence intensity (concentration not given with the values). compound autofluorescence counterscreen, microsphere flow cytometry; active compounds read high. actives 3.1% (n = 360,000); in the data active means fluorescence intensity above about 16000; inconclusive means no clear call, values can overlap the other calls
BoNT-A LC inh2 – BoNT A light chain protease inhibition; multiplex microsphere protease substrate cleavage, flow cytometry; inhibition, % at 10 µM; actives 0.17% (n = 360,000); AID 588499
Hits are given with their value; - = inactive; ? = inconclusive; . = no result given. An excerpt weighted towards active compounds, which were near 3.6% of everything screened. Unless noted, no stated cut-off is given here; in the data, active means inhibition above about 30%; inconclusive means no clear call, values can overlap the other calls; inactive means below that.

SMILES	MazF activator	Anthrax LF inh2	BoNT F protease	Bead autofluor	BoNT-A LC inh2
CCc1noc(C)c1C(=O)NNC(=O)c1ccc(N(CC)CC)cc1	-	-	-	-	-
O=C(COc1ccc(Cl)cc1Cl)NCCN1CCCC1	-	-	-	-	-
CCN(c1ccc(OC)cc1)S(=O)(=O)c1ccc2c(c1)CCN2C(=O)CCC(=O)O	-	-	-	16864	-
COCCCn1c(C(C)C)nc2oc3cc(OC)ccc3c(=O)c2c1=O	-	-	-	20914	-
N#CCCn1c(-c2nonc2NC(=O)c2ccccc2Cl)nc2ccccc21	81	-	-	-	-
COc1ccc([C@@H]2CC=C(C(=O)O)[C@H](c3ccc(C)cc3)N2S(=O)(=O)c2ccccc2C)cc1	-	-	-	-	-
COc1cccc(/C=N/n2c(N)c(S(=O)(=O)c3cccs3)c3nc4ccccc4nc32)c1OC	-	-	-	16852	-
Cc1ccc(C2Nc3ccc4ccccc4c3C3=C2C(=O)CC(C)(C)C3)o1 (stereo not given)	-	-	-	21585	-
Cc1cnn(CCC(=O)NNC(=S)NCC(C)C)c1	-	-	-	-	-
O=C(c1cc2cc(Cl)ccc2oc1=O)N1CCN(c2ccccn2)CC1	-	-	-	-	-
Cc1ccc(S(=O)(=O)N(C)CC(=O)NCCCn2ccnc2)cc1	-	-	-	-	-
CCOC(=O)C1(C#N)Cc2ccccc2C1	-	-	-	-	-
Cc1c(C2N3CC4(C)CN2CC(C)(C3)C4=O)c2ccccc2n1C (stereo not given)	-	-	-	22039	-
COc1ccc(C(=O)N/C(=C/c2ccco2)C(=O)N2CCCCCC2)cc1	-	-	-	-	-
CCCCC(c1nc2ccccc2[nH]1)N(C(=O)c1ccccc1)c1ccccc1[N+](=O)[O-] (stereo not given)	.	-	-	-	-
Cc1ccc(C)c(S(=O)(=O)NCc2ccc(C(=O)NCc3ccco3)cc2)c1	-	-	?	-	-
Cc1ccccc1NS(=O)(=O)c1ccc(C(=O)NN2CCCCC2)cc1	-	-	-	-	-
Cc1cc(C)c(OCC(=O)OCC(=O)NCc2ccco2)c(C)c1	-	-	-	-	-
O=C(O)c1cc(N2C(=O)CCC2=O)ccc1Cl	-	-	?	-	-
CCCSC1=C(C#N)C(c2ccc(Cl)cc2Cl)CC(=O)N1 (stereo not given)	-	-	-	24553	-
COc1ccc2occ(C(=O)c3coc4ccc(O)c(CN(C)C)c34)c2c1	-	-	-	23271	-
Cc1cc(Cl)ccc1OCC(=O)OC(C)C(=O)N(C)C (stereo not given)	-	-	-	-	-
CCOc1ccc(NC(=O)/C(C#N)=C\c2ccc(N3CCCC3)c(C)c2)cc1	-	-	-	-	-
Cc1ccc2nc(C(O)C(O)c3nc4ccc(C)cc4[nH]3)[nH]c2c1 (stereo not given)	-	-	-	-	-
CCOC(=O)c1cnn(CCOC(=O)C2CC2)c1NC(=O)C1CC1	-	-	-	20293	-
SMILES	MazF activator	Anthrax LF inh2	BoNT F protease	Bead autofluor	BoNT-A LC inh2
Cc1ccc(CNC(=O)CCNS(=O)(=O)c2ccc(C)cc2)cc1	-	-	?	-	-
CSc1nc(NC(C)(C)C)nc(Oc2ccc(=O)[nH]n2)n1	-	-	-	19465	-
CC1CCCCC1Nc1ncnc2sccc12 (stereo not given)	-	-	-	-	-
CCOC(=O)C1CCN(Cc2cnc(Oc3ccc(C(C)(C)C)cc3)s2)CC1	-	-	-	21136	-
COc1cc(OC)nc(NC2OC(=O)c3ccccc32)n1 (stereo not given)	-	-	-	16622	-
COc1cc(CN2CCC(C(=O)NC3CCCC3)CC2)cc(Br)c1O	-	-	-	23761	-
CCOc1ccccc1NC(=O)Cn1c(=O)oc2ccccc21	-	-	-	-	-
CCc1nc2ccccc2c(C(=O)OCc2nc3ccccc3c(=O)[nH]2)c1C	-	-	-	-	-
Cc1cc(C(=O)NC2=NCCS2)cs1	-	-	-	22079	?
CCOC(=O)CNC(=O)COc1ccc(Cl)cc1Br	-	-	-	23269	-
CCCCNC(=O)Nc1cc(C)on1	-	-	-	20643	-
Clc1cccc(CN2CCC3CC2c2cc(N4CCCCC4)ccc23)c1 (stereo not given)	-	-	-	-	-
Cc1cc(=O)[nH]c(SCc2nc3ncccn3c2Br)n1	-	-	-	24282	-
COc1ccc(NC(=O)c2nn(C34CC5CC(CC(C5)C3)C4)cc2[N+](=O)[O-])cc1	-	-	-	-	-
COC(=O)C1CCN(C(=O)c2ccc(SC)cc2OC)CC1	-	-	-	20634	?
CCCCC(=O)Nc1ncc2c(n1)CC(C)(C)CC2=O	-	-	-	-	-
CCCn1c(NC(=O)c2ccccc2)nc2ccccc21	-	-	-	-	-
Cc1ccc(NC(=S)NNC(=O)CCn2cc(C)cn2)cc1	-	-	-	20267	-
CCOc1ccc(C)cc1S(=O)(=O)N1CCCCC1	-	-	-	21517	?
Cc1cccc2cc(/C=C3\N=C(c4ccccc4)OC3=O)c(N3CCOCC3)nc12	-	65	41	-	124
COc1ccc(CN2CCN(C)CC2)cc1OCc1ccccc1	-	-	-	20197	-
CCOC(=O)c1sc(=S)n(-c2ccc(F)c(F)c2)c1N	-	-	-	21634	-
CC(C)C(=O)c1cn(CC(=O)N2CCCc3ccccc32)c2ccccc12	-	-	-	23272	?
COc1ccc(OC)c(NS(=O)(=O)c2ccc3[nH]c(=O)[nH]c3c2)c1	-	-	-	-	-
COc1cc([C@@H]2CC=C(C(=O)O)CN2S(=O)(=O)c2ccc(C)cc2)cc(OC)c1OC	-	-	-	-	-
SMILES	MazF activator	Anthrax LF inh2	BoNT F protease	Bead autofluor	BoNT-A LC inh2
Brc1ccc(CNCc2cccs2)cc1	-	-	-	-	-
CCn1nc([N+](=O)[O-])c(C(C#N)c2nc3cc(C(F)(F)F)ccc3s2)c(Cl)c1=O (stereo not given)	-	-	-	22515	-
Cc1cccc(C)c1-n1c(C)cc(/C=N/NC(=O)c2ccncc2)c1C	-	-	-	22105	-
COC(=O)c1cc(NC(=O)CSc2nncn2C)cc(C(=O)OC)c1	-	-	-	20871	-
Cn1c(=O)c(N)c2c3c(c(Br)ccc31)C(=O)c1ccccc1-2	-	-	-	-	38
CCC(C)(O)c1cnc(CC(C)C)c(=O)n1O (stereo not given)	.	-	-	-	-
O=C(CSc1ccccn1)N1CCN(c2ccccc2)CC1	-	-	-	16913	-
O=S(=O)(c1ccc(Cl)c(F)c1)N1CCC(c2nc(-c3ccncc3)no2)CC1	-	-	-	21243	-
Cc1cccc(NC(=O)c2ccc(N3CCCCC3)c([N+](=O)[O-])c2)n1	-	-	-	24725	?
Cc1c(C(=O)NCc2ccc(F)cc2)sc(=O)n1Cc1ccc(Cl)c(Cl)c1	.	-	-	-	-
